Most compounds without a hit are left out; they make up all but 2.1% or so of the library.
hDAT+cocaine: changed human dopamine transporter uptake under cocaine IC80; Q01959; LLC-PK1 hDAT cells, [14C]-dopamine uptake with cocaine IC80; actives deviate in either direction; B-score at 10 µM; 110,000 compounds, 1.3% hits; AID 449768;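 active means Z score or B-score, a plate-position-corrected score, falls beyond the plate's 99.7% confidence bounds, in either direction; inactive means both scores lie inside the 99.7% bounds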;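 further: scored against the spread of the other compound wells on the same plate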
Target sequence (Q01959 whole entry, looked up): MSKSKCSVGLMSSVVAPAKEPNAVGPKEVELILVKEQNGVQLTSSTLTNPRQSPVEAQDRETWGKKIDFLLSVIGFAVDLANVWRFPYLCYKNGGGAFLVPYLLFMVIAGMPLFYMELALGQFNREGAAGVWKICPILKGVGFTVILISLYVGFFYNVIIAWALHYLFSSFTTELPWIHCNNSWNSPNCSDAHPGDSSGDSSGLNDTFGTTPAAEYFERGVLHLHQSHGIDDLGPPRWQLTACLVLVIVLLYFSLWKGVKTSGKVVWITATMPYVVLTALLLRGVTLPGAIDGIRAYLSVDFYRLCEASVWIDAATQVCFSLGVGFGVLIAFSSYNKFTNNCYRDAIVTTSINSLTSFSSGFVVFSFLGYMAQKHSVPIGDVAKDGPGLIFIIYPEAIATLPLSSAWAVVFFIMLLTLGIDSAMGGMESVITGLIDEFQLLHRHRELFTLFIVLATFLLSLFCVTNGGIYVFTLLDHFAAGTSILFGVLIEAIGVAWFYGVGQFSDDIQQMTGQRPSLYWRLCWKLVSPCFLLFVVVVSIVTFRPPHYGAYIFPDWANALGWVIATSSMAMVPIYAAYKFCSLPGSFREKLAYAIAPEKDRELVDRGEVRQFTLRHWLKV
GALR2 ag: GALR2 (human) receptor agonism; O43603; GALR2-expressing cells, agonist activation read-out; activation, % (test concentration not listed); 140,000 compounds, 0.48% hits; in the data active means activation above about 5%, passing the limit was not always enough;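 further: 0% = vehicle buffer wells and 100% = reference agonist at full effect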
S1P2 agonist: activates the human S1P2 receptor; O95136; S1P2-expressing cell line, agonist reporter read-out; activation, % at 4.5 µM; 97,000 compounds, 0.46% hits; in the data active means activation above about 16%;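 further: 0% = vehicle low control and 100% = maximal reference agonist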
S1P2 antag: antagonists of human S1P2 receptor | cell-based S1P2 antagonist assay, inhibition at 5 uM | inhibition, % at 5 µM | 97,000 compounds, 0.21% hits | AID 736; in the data active means inhibition above about 45%;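 further: CRE beta-lactamase reporter cells expressing human S1P2 stimulated with S1P; 0% = agonist at EC80 alone and 100% = agonist plus reference antagonist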
GALR2 blocker: antagonists of human galanin receptor 2 (GALR2) | 140,000 compounds, 0.39% hits | inhibition, % at 4 µM | GALR2-expressing cells, antagonist mode;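 further: cells stimulated with galanin 1-16 at roughly its EC80; 0% = agonist challenge control and 100% = basal control without agonist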
GALR2 blk conf: confirmation of human galanin receptor 2 (GALR2) antagonists | 480 compounds, 60% hits | GALR2-expressing cells, antagonist mode, inhibition | AID 866 | shares compounds with GALR2 blocker | inhibition, % at 4 µM;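 further: cells stimulated with galanin at about its EC80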
BLA inhib ctr: inhibits beta-lactamase reporter in GALR2 antagonist counterscreen; shares compounds with GALR2 blocker; CHO NFAT-BLA reporter, beta-lactamase FRET, thapsigargin-stimulated; inhibition, % at 4.2 µM; 480 compounds, 36% hits; AID 867;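 active means inhibition above the mean inhibition across tested compounds plus 3 SD, cut at about 27% in these data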;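 further: 0% = 500 nM thapsigargin stimulated wells and 100% = unstimulated BSA only wells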
Starred values were filed as active, the others as inactive; . = no result given. Unless noted, no stated cut-off is given here; in the data, active means inhibition above about 27%; inactive means the rest.

SMILES	hDAT+cocaine	GALR2 ag	S1P2 agonist	S1P2 antag	GALR2 blocker	GALR2 blk conf	BLA inhib ctr
CCOC(=O)C[C@H]1c2cc(F)ccc2S(=O)(=O)N1Cc1ccc(OC)cc1	0.37	.	.	.	.	.	.
O=C(COC(=O)c1cc(S(=O)(=O)N2CCOCC2)cs1)c1ccccc1	-0.45	0	-3	3	-10	.	.
Cc1ccc(-c2csc(NC(=O)C3=NN(c4ccccc4)C(=O)CC3)n2)cc1	.	-1	.	.	28*	20	5
COc1ccc(O)c(/C=N/NC(=S)Nc2cccc(S(=O)(=O)N(C)C)c2)c1	.	-1	.	.	35*	21	13
COC(=O)C[C@H]1c2cc(F)cc(F)c2S(=O)(=O)N1C1CCN(Cc2ccccc2)CC1	0.084	.	.	.	.	.	.
CCOC(=O)N1CCN(C(=O)c2ccc(NC(=O)c3ccc(C)cc3)cc2)CC1	0.7	1	-7	-2	28*	30*	19
Cn1c(SCC(=O)Nc2ccc3cn[nH]c3c2)nnc1-c1cccs1	-0.031	-2	-6	10	30*	18	14
CC(=O)c1ccc(N2CCN(C(=O)COc3ccc(F)cc3)CC2)c(F)c1	0.41	-2	.	.	28*	8	-2
COc1ccc(S(=O)(=O)Nc2ccc(Cl)cn2)c(C)c1C	-0.015	-1	-2	1	5	.	.
CC(C)c1nc(SCC(=O)c2ccccc2)c2c(=O)n(C)c(=O)n(C)c2n1	0.022	-2	-5	5	-5	.	.
CCOC(=O)NC(=O)c1cn(C(CC)CO)c(=O)[nH]c1=O (configuration not stated)	.	-2	.	.	-2	.	.
Cc1oncc1C(=S)Nc1ccccc1	0.34	-1	-8	-6	8	.	.
CCN(CC)CC(=O)N1c2ccccc2Sc2ccc(Cl)cc21	-0.32	-1	-6	8	29*	16	7
CCc1ccccc1NC(=S)N1CCN(c2ccccn2)CC1	.	-3	.	.	28*	12	-3
Cc1nnc(SCC(=O)Nc2nccs2)[nH]c1=O	.	-3	-6	10	0	.	.
O=C1C(Nc2ccccc2)=C/C(=N/S(=O)(=O)c2cccs2)c2ccccc21	.	5.5*	.	.	88*	67*	71*
CCc1ccc2[nH]c(=O)c(CN(CCN(C)C)C(=O)Nc3ccccc3)cc2c1	0.96	-2	0	9	27*	4	2
Cc1cc(Br)cc2c(C(=O)Nc3c(C)n(C)n(-c4ccccc4)c3=O)cc(-c3cccs3)nc12	-0.26	-3	-10	9	7	.	.
Cc1cc2c(cc1C)/C(=C\C(N)=O)NC(C)(C)C2	0.35	-1	.	.	7	.	.
Cc1ccc(Cl)c(NC(=O)COC(=O)c2ccccc2C(=O)c2ccc(Cl)c([N+](=O)[O-])c2)c1Cl	.	1	.	.	69*	80*	71*
CCCSc1nnc(NC(=O)c2sc3nc(-c4cccs4)ccc3c2N)s1	0.012	-4	-12	55*	38*	21	34*
COCCN(C(=O)CCCC(=O)Nc1ccccn1)C(C(=O)NC1CCCC1)c1ccc(C)cc1 (configuration not stated)	-0.66	0	-3	24	-5	.	.
CS(=O)(=O)N(CC(=O)N/N=C/c1ccc(OCC(=O)N2CCOCC2)cc1)c1ccccc1Cl	.	-1	.	.	3	.	.
COc1ccc(COc2cc(-c3cccc(OC)c3)nc3ccc(NC(=O)c4ccc(N(C)C)cc4)cc23)cc1	0.96	-3	.	.	27*	16	10
C/C(=N\Nc1ccc([N+](=O)[O-])cc1)c1cccc(N)c1	0.79	-2	-8	14	30*	31*	16
CCS(=O)(=O)c1c([N+](=O)[O-])ncn1C	.	-3	.	.	28*	23	1
CC(C)Oc1ccc(Cl)cc1Nc1nc(NCCO)nc(N2CCCC2)n1	0.49	.	.	.	.	.	.
Cn1nc(C(C)(C)C)cc1C(=O)NCc1ccc(N2CCCC2=O)cc1	-1.1	-2	.	.	45*	39*	9
CCOc1ccc(NC(=O)NC2CCOC(C)(C)C2)cc1 (configuration not stated)	-1.2	-1	-3	-9	-8	.	.
CCc1ccc2c(c1)cc(CN(C(=S)Nc1cccc(C)c1)C1CC1)c1nnnn12	0.03	-2	-8	11	-3	.	.
